Source: PubChem BioAssay (NCATS)
Unmarked numbers belong to inactive results. Records with an inconclusive call do not appear. Calls of active or inactive are those of the source. The call rests on the fitted dose curve; in most records, active means well fitted inhibition curve with a large enough effect; inconclusive means small, poorly fitted or top-dose-only effect; inactive means flat fitted curve, though single readings scatter.

These molecules were tested against Ubiquitin carboxyl-terminal hydrolase 1 (Homo sapiens) (UniProt O94782) (assay: Inhibitors of USP1/UAF1: Pilot qHTS (AID 504865; further: nearly all actives have a fitted effect of over 35% in size; further: potency means the concentration at half of the fitted maximal effect;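 on activity change, negative = inhibition: rhodamine fluorescence freed from ubiquitin-rhodamine substrate followed over time; top concentration of the series differs between compounds; on the % scale 0 is the no-effect control and ±100 the full control effect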)). Details: purified USP1/UAF1, Ub-rhodamine cleavage fluorescence; series mostly up to 114 µM; activity change, negative = inhibition: at the top concentration.
Ubiquitin carboxyl-terminal hydrolase 1 (Homo sapiens), sequence (O94782 whole entry, looked up): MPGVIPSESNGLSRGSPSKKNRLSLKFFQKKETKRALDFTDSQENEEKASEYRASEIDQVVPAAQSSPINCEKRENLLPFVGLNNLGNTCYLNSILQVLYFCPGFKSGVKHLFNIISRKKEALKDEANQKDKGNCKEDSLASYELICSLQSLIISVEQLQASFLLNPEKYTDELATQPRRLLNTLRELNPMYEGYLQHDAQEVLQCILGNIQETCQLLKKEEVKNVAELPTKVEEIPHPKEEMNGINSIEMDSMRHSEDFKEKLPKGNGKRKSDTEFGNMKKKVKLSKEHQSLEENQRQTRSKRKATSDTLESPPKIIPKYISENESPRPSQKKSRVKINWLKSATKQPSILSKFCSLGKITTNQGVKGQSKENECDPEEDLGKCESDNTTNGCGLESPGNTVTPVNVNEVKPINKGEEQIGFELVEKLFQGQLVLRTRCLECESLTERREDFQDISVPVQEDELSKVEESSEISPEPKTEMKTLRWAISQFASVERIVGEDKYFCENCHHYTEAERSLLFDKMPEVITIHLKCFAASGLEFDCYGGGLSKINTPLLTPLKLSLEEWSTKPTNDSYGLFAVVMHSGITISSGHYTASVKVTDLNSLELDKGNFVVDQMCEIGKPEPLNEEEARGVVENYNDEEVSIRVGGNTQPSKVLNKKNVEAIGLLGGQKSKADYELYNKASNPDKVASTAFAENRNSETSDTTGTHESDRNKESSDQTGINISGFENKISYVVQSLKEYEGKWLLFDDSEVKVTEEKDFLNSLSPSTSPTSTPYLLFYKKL
How it was run: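 USP1/UAF1 complex (1nM) preincubated with compound 15 min at room temperature, then Ub-Rho substrate (150nM final) added. Fluorescence read kinetically at 480/540 nm, 6 reads every 60 seconds. Buffer: 50mM HEPES pH 7.8, 0.5mM EDTA, 0.1 mg/ml BSA, 1mM TCEP, 0.01% Tween-20.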

| SMILES | activity change, negative = inhibition [%] | Potency |
| --- | --- | --- |
| CC1(C)S[C@H]2C(NC(=O)[C@@H](N)c3ccc(O)cc3)C(=O)N2[C@@H]1C(=O)O (some centres undefined) | -7.33 | – |
| N[C@H](Cc1ccc(O)cc1)C(=O)O | -8.35 | – |
| COC(=O)CCCC[C@@H]1SC[C@@H]2NC(=O)N[C@@H]21 | 1.96 | – |
| C=C1CC/C=C(\C)CC[C@@H]2[C@@H]1CC2(C)C | -4.59 | – |
| C[C@@]12CCC(=O)C=C1C=CC1C2CC[C@]2(C)C1CC[C@@]21CCC(=O)O1 (some centres undefined) | -4.77 | – |
| CC1=C(C2=C(C)C(C(C)C)C3=C(C(=O)C(O)C3O)C2O)C(O)C2=C(C(O)C(O)C2=O)C1C(C)C (centres undefined) | -10.8 | – |
| C[C@H](CCC(=O)O)[C@H]1CC[C@H]2[C@H]3C(C[C@H](O)[C@]12C)[C@@]1(C)CC[C@@H](O)C[C@H]1C[C@H]3O (some centres undefined) | -5.3 | – |
| NC(CCC(=O)N[C@@H](CS)C(=O)NCC(=O)O)C(=O)O (some centres undefined) | -8.58 | – |
| C[C@@H]1O[C@@H](O[C@H]2[C@H](Oc3cc(O)c4c(c3)O[C@H](c3ccc(O)cc3)CC4=O)O[C@H](CO)[C@@H](O)[C@@H]2O)[C@H](O)[C@H](O)[C@H]1O | -3.71 | – |
| N[C@H](CO)Cc1cnc[nH]1 | -4.9 | – |
| COC1OC2COC(c3ccccc3)OC2C(O)C1O (centres undefined) | 2.43 | – |
| O=C(O)C1=C[C@@H](O)[C@@H](O)[C@H](O)C1 | 0.801 | – |
| NC(=O)NCCC[C@H](N)C(=O)O | 1.28 | – |
| N[C@@H]1C(O)OC(CO)C(O)C1O (some centres undefined) | -8.17 | – |
| CC1=CC(=O)[C@@H]2C[C@H]1C2(C)C | -5.22 | – |
| CCC1OC(=O)CC(O)C(C)[C@@H](O[C@@H]2OC(C)[C@H](O[C@@H]3C[C@@](C)(O)C(O)C(C)O3)C(N(C)C)C2O)[C@H](CC=O)CC(C)C(=O)/C=C/C(C)=C/[C@@H]1COC1OC(C)C(O)C(OC)[C@@H]1OC (some centres undefined) | -14.4 | – |

| SMILES | activity change, negative = inhibition [%] | Potency |
| --- | --- | --- |
| COC(=O)[C@H]1[C@@H]2C[C@@H]3c4[nH]c5ccccc5c4CCN3C[C@H]2CC[C@H]1O | -8.47 | – |
| CC[C@H](CC[C@@H](C)C1CC[C@H]2[C@@H]3CC=C4C[C@@H](O)CC[C@]4(C)[C@H]3CC[C@]12C)C(C)C (some centres undefined) | -5.13 | – |
| C=Cc1c(C)/c2[n-]/c1=C\c1[n-]c(c(CC)c1C)/C=c1\[n-]c3c(c1C)C(=O)C(C(=O)[O-])C=3c1[n-]c(c(C)c1CCC(=O)[O-])\C=2.[Cu].[Na+].[Na+] (centres undefined) | – | 20 µM (active) |
| COC1OC(CO)C(OC2OC(C(=O)O)C(OC3OC(COS(=O)(=O)O)C(OC4OC(C(=O)O)C(OC5OC(CO)C(OC6OC(C(=O)O)C(OC7OC(COS(=O)(=O)O)C(OC8OC(C(=O)O)=C[C@H](O)C8OS(=O)(=O)O)C(O)C7NC(C)=O)[C@@H](O)C6O)C(O)C5NC(C)=O)[C@@H](O)C4O)C(O)C3NC(C)=O)[C@@H](O)C2O)C(O)C1NC(C)=O (some centres undefined) | 1.37 | – |
| CC(C)CCCC(C)C1CCC2C3CC=C4CC(O)CCC4(C)C3CCC12C (centres undefined) | -13.9 | – |
| C[C@@]12C=CC(=O)C=C1CCC1C3CC(O)[C@@](O)(C(=O)CO)[C@]3(C)CC(O)[C@]12F (some centres undefined) | -5.53 | – |
| O=c1[nH]c(=O)n([C@@H]2O[C@H](CO)[C@@H](O)[C@H]2O)cc1F | -9.46 | – |
| CCC1OC(=O)C(C)[C@@H](O[C@H]2C[C@@](C)(OC)C(O)C(C)O2)C(C)[C@@H](O[C@@H]2OC(C)CC(N(C)C)C2O)[C@@](C)(O)CC(C)C(=O)[C@@H](C)C(O)[C@]1(C)O (some centres undefined) | -9.97 | – |
| O=c1ccn([C@H]2C[C@H](O)[C@@H](CO)O2)c(=O)[nH]1 | -6.39 | – |
| O=C(O)C1(O)C[C@H](O)C(O)[C@@H](O)C1 (some centres undefined) | -2.91 | – |
| CC1C2CCC3C4CC=C5CC(N(C)C)CC[C@@]5(C)C4CC[C@@]32CN1C (some centres undefined) | -13.3 | – |
| O=c1[nH]c(=O)n([C@@H]2O[C@H](CO)[C@@H](O)[C@H]2O)cc1Br | 0.801 | – |
| C#C[C@]1(O)CCC2C3CCC4=CC(=O)CCC4C3CC[C@@]21C (some centres undefined) | 0.528 | – |
| CCC(C)C(=O)OC1CC(O)C=C2C=CC(C)C(CCC(O)CC(O)CC(=O)O)C21 (centres undefined) | -4.93 | – |
| OCC1OC(n2cnc3c(=S)nc[nH]c32)C(O)C1O (centres undefined) | – | inactive |

These molecules were tested against DNA dC->dU-editing enzyme APOBEC-3G (Homo sapiens) (UniProt Q9HC16) (assay: qHTS for inhibitors of Vif-A3G interactions: Validation (AID 588379; further: 0% is about no effect)). Details: Vif-A3G protein interaction assay; series mostly up to 46.1 µM; activity change, negative = inhibition: at the top concentration.
DNA dC->dU-editing enzyme APOBEC-3G (Homo sapiens), sequence (Q9HC16 whole entry, looked up): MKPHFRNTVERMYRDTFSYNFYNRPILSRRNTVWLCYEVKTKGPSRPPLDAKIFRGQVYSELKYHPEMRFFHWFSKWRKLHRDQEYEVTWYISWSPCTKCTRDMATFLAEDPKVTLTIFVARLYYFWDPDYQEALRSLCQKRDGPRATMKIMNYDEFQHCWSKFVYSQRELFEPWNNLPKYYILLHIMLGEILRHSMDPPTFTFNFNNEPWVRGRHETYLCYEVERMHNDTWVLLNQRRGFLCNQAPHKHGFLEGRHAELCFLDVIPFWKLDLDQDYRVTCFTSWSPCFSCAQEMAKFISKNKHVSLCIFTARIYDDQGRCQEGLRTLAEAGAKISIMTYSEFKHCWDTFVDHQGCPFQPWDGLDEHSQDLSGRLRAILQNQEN
How it was run: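 Yellow fluorescence (Ex 488, Em 500-530) of Vif-coexpressing HeLa A3G-eYFP cells, scanned by Acumen cytometer, reports blocked A3G degradation. Cells plated at 700/well overnight at 37 deg C before compound addition, then a further overnight compound incubation at 37 deg C.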

| SMILES | activity change, negative = inhibition [%] |
| --- | --- |
| N[C@H](Cc1ccc(O)cc1)C(=O)O | -1.28 |
| COC(=O)CCCC[C@@H]1SC[C@@H]2NC(=O)N[C@@H]21 | 0.654 |
| C=C1CC/C=C(\C)CC[C@@H]2[C@@H]1CC2(C)C | -0.155 |
| CC1=C(C2=C(C)C(C(C)C)C3=C(C(=O)C(O)C3O)C2O)C(O)C2=C(C(O)C(O)C2=O)C1C(C)C (centres undefined) | 0.487 |
| C[C@H](CCC(=O)O)[C@H]1CC[C@H]2[C@H]3C(C[C@H](O)[C@]12C)[C@@]1(C)CC[C@@H](O)C[C@H]1C[C@H]3O (some centres undefined) | 0.369 |
| C[C@@H]1O[C@@H](O[C@H]2[C@H](Oc3cc(O)c4c(c3)O[C@H](c3ccc(O)cc3)CC4=O)O[C@H](CO)[C@@H](O)[C@@H]2O)[C@H](O)[C@H](O)[C@H]1O | 6.67 |
| N[C@H](CO)Cc1cnc[nH]1 | 1.29 |
| COC1OC2COC(c3ccccc3)OC2C(O)C1O (centres undefined) | -2.82 |
| O=C(O)C1=C[C@@H](O)[C@@H](O)[C@H](O)C1 | -2.06 |
| NC(=O)NCCC[C@H](N)C(=O)O | -2.72 |
| CC1=CC(=O)[C@@H]2C[C@H]1C2(C)C | 2 |
| COC(=O)[C@H]1[C@@H]2C[C@@H]3c4[nH]c5ccccc5c4CCN3C[C@H]2CC[C@H]1O | 6.78 |
| CC[C@H](CC[C@@H](C)C1CC[C@H]2[C@@H]3CC=C4C[C@@H](O)CC[C@]4(C)[C@H]3CC[C@]12C)C(C)C (some centres undefined) | 2.38 |
| CC(C)CCCC(C)C1CCC2C3CC=C4CC(O)CCC4(C)C3CCC12C (centres undefined) | -4.94 |
| O=c1[nH]c(=O)n([C@@H]2O[C@H](CO)[C@@H](O)[C@H]2O)cc1F | -21.2 |
| O=c1ccn([C@H]2C[C@H](O)[C@@H](CO)O2)c(=O)[nH]1 | -0.999 |
| O=C(O)C1(O)C[C@H](O)C(O)[C@@H](O)C1 (some centres undefined) | 3.73 |
| O=c1[nH]c(=O)n([C@@H]2O[C@H](CO)[C@@H](O)[C@H]2O)cc1Br | -1.94 |
